Here are results for 8 compounds from PubChem BioAssay.

Activity calls are given as the source filed them.

For assay [1], the target named is NADPH oxidase 4 (Homo sapiens) (UniProt Q9NPH5). Briefly: compounds shifting NOX4 Amplex Red fluorescence – cell-based, HEK293-NOX4, tetracycline-induced, NOX inhibitor project, primary screen (AID 1160). The following applies: HEK293-NOX4, Amplex Red H2O2 fluorescence, 45 min; higher = more signal, called active from +8 up or from −8 down.
Assay [2] deals with NADPH oxidase 5 (Homo sapiens) (UniProt Q96PH1). In words: compounds shifting NOX5 Amplex Red fluorescence – cell-based, HEK293-NOX5, NOX inhibitor project, primary screen (AID 1161). The following applies: HEK293-NOX5, ionomycin, 45 min, higher = more signal.
Assay [3] in a line: compound effects on lung adenocarcinoma cell viability – A549, calcein-AM fluorescence, 48 h, basal, profiling panel (AID 1162). Further: test concentration not given here. The following applies: higher = more signal.
A short description of assay [4]: compound effects on differentiated 3T3-L1 adipocyte viability – cell-based, 3T3-L1 adipocytes, calcein-AM fluorescence, 48 h, basal, profiling panel (AID 1163). Further: test concentration not given here. The following applies: 3T3-L1 adipocytes viability, higher = more signal.
The nature of assay [5]: compound effects on hepatocellular carcinoma cell viability – HepG2, calcein-AM fluorescence, 48 h, basal, profiling panel (AID 1164). Further: test concentration not given here. Conditions: higher = more signal.
Assay [6] is described as follows: compound effects on multiple myeloma cell viability – MM1S, calcein-AM fluorescence, 48 h, basal, profiling panel (AID 1165).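 Further: viability of MM1S multiple myeloma cells under basal unstimulated conditions; test concentration not given here.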 The following applies: higher = more signal.
Assay [7] in a line: calcein-AM signal in unstimulated myeloma cells – cell-based, calcein-AM fluorescence, 48 h, PK04 Diversity Set, profiling panel (AID 1166).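 Further: cells grown under basal conditions without added stimulus; test concentration not given here.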 Conditions: RPMI8226 myeloma viability, higher = more signal.
A short description of assay [8]: JC-1 mitochondrial signal, unstimulated HepG2 cells – cell-based, JC-1 fluorescence, 24 h, 100 nL compound, profiling panel (AID 1167). Further: test concentration not given here. The following applies: HepG2 mitochondrial potential, higher = more signal.
A short description of assay [9]: JC-1 mitochondrial signal, unstimulated adipocytes – cell-based, JC-1 fluorescence, 3T3-L1 adipocytes, 24 h, 100 nL compound, profiling panel (AID 1168). Further: test concentration not given here. Conditions: JC-1 mitochondrial fluorescence, higher = more signal, called active from +8 up or from −8 down.
Assay [10] can be described thus: JC-1 mitochondrial signal, unstimulated myeloma cells – cell-based, JC-1 fluorescence, RPMI8226, 24 h, 100 nL compound, profiling panel (AID 1169). Further: test concentration not given here. Conditions: JC-1 mitochondrial potential fluorescence, higher = more signal.
The nature of assay [11]: JC-1 mitochondrial signal, unstimulated MM1S myeloma – cell-based, JC-1 fluorescence, 24 h, 100 nL compound, profiling panel (AID 1170). Further: test concentration not given here. Conditions: MM1S mitochondrial potential, higher = more signal.
A short description of assay [12]: resazurin metabolic signal in A549 cells – cell-based, resazurin fluorescence, 24 h, PK04 Diversity Set, profiling panel (AID 1171). Further: test concentration not given here. The following applies: A549 viability, higher = more signal, called active from +8 up or from −8 down. For orientation: The colour change of resazurin is a common sign of viable cells or microbes.
Assay [13] can be described thus: resazurin metabolic signal in HepG2 cells – cell-based, resazurin fluorescence, 24 h, PK04 Diversity Set, profiling panel (AID 1172). Further: test concentration not given here. Conditions: HepG2 viability, higher = more signal.
Assay [14] can be described thus: budding yeast growth changes without added modifier – OD600, strain BY4716, 24 h, basal condition, primary screen (AID 1173). Conditions: S. cerevisiae BY4716 growth, OD600, 24 h; higher = more signal, called active from +8 up or from −8 down.
Assay [15] in a line: viability profiling in MM1S myeloma cells – cell-based, resazurin fluorescence, basal, 24 h, PK04 Diversity Set, profiling panel (AID 1174). Further: test concentration not given here. The following applies: higher = more signal, called active from +8 up or from −8 down.
For assay [16], the target named is Dihydroorotate dehydrogenase (quinone), mitochondrial (Plasmodium falciparum (isolate 3D7)) (UniProt Q08210). In words: inhibition of P. falciparum DHODH – biochemical, C-terminal His tag, absorbance 600 nm, primary screen (AID 1175).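 Further: recombinant parasite enzyme with a five histidine tag at its C terminus; test concentration not given here.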 The following applies: PfDHODH enzyme, DCIP absorbance 600 nm; higher = more signal, called active from +8 up or from −8 down.
A short description of assay [17]: growth modulation of vineyard yeast isolate – strain RM11-1a, OD600, basal, 24 h, primary screen (AID 1177).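 Further: cultures grown under basal conditions with no added stressor; test concentration not given here.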 The following applies: S. cerevisiae RM11-1a growth, OD600, 24 h; higher = more signal, called active from +8 up or from −8 down.
Assay [18] in a line: growth of efflux-deficient E. coli DRC39 – strain DRC39, OD650, 24 h, E. coli filamentation inducers, primary screen (AID 1178).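 Further: growth measured as culture turbidity by optical density at 650 nm; test concentration not given here.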 Conditions: E. coli DRC39 acrAB, higher = more signal, called active from +8 up or from −8 down.
The nature of assay [19]: growth of efflux-deficient E. coli DRC39 – strain DRC39, OD650, 48 h, E. coli filamentation inducers, primary screen (AID 1179).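 Further: screen aims at cell division blockers that make cells filament.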 Conditions: E. coli DRC39 delta-acrAB growth, higher = more signal, called active from +8 up or from −8 down.
Assay [20] can be described thus: viability profiling in RPMI8226 myeloma cells – cell-based, resazurin fluorescence, basal, 24 h, PK04 Diversity Set, profiling panel (AID 1180).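 Further: RPMI8826 multiple myeloma cell line at 5000 cells per well; test concentration not given here.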 Conditions: higher = more signal.

Chain of NADPH oxidase 5 (Homo sapiens) (Q96PH1 whole entry, looked up): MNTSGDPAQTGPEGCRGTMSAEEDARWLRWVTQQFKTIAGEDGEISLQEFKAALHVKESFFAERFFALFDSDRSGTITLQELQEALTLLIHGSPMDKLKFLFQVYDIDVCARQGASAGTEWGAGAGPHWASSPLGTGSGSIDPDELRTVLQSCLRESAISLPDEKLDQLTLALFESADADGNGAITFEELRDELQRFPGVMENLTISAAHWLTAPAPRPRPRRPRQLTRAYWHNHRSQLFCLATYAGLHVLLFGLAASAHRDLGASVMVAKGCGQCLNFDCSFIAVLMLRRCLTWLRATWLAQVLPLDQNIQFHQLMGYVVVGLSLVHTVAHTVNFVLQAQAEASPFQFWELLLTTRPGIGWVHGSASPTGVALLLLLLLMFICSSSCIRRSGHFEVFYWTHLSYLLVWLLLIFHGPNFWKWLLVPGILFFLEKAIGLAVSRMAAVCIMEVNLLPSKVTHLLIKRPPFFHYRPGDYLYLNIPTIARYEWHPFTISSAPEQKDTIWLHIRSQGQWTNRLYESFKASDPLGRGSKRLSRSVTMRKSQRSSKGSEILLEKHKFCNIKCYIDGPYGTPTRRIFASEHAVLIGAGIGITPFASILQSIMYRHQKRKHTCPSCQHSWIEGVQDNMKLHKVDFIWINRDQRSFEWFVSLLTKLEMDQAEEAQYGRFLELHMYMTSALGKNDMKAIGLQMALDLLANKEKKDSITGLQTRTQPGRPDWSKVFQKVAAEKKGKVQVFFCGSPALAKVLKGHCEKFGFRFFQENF
Chain of NADPH oxidase 4 (Homo sapiens) (Q9NPH5 whole entry, looked up): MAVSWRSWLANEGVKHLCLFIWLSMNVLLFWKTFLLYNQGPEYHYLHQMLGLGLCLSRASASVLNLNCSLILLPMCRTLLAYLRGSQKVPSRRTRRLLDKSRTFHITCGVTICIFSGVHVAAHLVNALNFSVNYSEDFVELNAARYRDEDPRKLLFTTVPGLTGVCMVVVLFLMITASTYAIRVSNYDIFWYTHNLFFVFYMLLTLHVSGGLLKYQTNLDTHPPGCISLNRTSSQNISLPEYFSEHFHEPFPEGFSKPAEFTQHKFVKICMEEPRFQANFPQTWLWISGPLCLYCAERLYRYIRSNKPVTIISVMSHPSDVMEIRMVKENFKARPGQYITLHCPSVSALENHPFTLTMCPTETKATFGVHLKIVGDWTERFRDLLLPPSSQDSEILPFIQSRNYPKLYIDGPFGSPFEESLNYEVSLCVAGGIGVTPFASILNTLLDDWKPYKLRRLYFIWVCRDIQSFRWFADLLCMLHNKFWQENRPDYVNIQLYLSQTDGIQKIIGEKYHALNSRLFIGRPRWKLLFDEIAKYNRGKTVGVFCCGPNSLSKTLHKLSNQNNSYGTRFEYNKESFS
Chain of Dihydroorotate dehydrogenase (quinone), mitochondrial (Plasmodium falciparum (isolate 3D7)) (Q08210 whole entry, looked up): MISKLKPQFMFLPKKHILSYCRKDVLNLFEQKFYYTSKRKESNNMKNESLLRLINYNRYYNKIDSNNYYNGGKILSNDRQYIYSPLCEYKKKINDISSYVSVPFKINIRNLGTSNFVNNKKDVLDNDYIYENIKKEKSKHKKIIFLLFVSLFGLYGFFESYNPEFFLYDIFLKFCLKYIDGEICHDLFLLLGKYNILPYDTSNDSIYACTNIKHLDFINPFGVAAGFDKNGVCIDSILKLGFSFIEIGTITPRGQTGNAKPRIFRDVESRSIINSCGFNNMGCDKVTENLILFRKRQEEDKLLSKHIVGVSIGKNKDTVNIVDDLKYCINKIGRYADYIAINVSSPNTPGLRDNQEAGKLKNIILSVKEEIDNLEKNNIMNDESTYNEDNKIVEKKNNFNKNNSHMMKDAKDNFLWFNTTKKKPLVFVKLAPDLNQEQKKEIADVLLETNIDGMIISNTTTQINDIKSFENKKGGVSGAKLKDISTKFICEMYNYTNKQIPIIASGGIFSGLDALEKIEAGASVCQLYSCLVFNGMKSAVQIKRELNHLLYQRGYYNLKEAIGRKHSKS

As to `[N-]=[N+]=NCc1ccccc1C[C@]1(C(=O)NCc2ccccc2)N=C(c2ccc(OCCCO)cc2)O[C@H]1c1ccccc1`, the z-score in assay [1] was 1.24 (inactive); in assay [2], 0.0397; in assay [3], -2.79; in [4], 0.457; in assay [5], -2.82; in assay [6], -2.07. In addition, the z-score is -2.78 in [7]; 0.671 in assay [8]; 0.371 (inactive) in assay [9]; -0.819 in assay [10]; -1.6 in [11]; 0.225 (inactive) in assay [12]. Further, the z-score was 0.643 in [13]; 2.86 (inactive) in [14]; -0.295 (inactive) in assay [15]; 4.01 (inactive) in [17]; 3.49 (inactive) in [18]; 1.24 (inactive) in assay [19]. Moreover, the z-score in assay [20] was -0.29. Further, the composite z-score in assay [16] was 2.37 (inactive).

`C=CCC(OC(C)=O)[C@@H]1[C@@H](N(Cc2cccc3ccccc23)C(=O)Cc2ccc(OC)cc2)c2cc(OCCCO)ccc2N1C(=O)Cc1ccc(OC)cc1` (stereo not given in full): the z-score in assay [1] is -0.451 (inactive); in assay [2], 2.4; in assay [3], 1.25; in assay [4], 1.47; in assay [5] it was 0.691; in assay [6], 1.76. Further, the z-score in assay [7] was -1.55; in assay [8], 2.38; in assay [9] it was 0.847 (inactive); in [10], -0.44; in assay [11] it was 0.791; in [12] it was 0.493 (inactive). For the same compound, the z-score in assay [13] was -0.197; in assay [14], -1.63 (inactive); in assay [15] it was 0.844 (inactive); in [17], -0.27 (inactive); in [18], 1.51 (inactive); in assay [19] it was 0.443 (inactive). For the same compound, in [20], the z-score worked out at 0.666. Besides, the composite z-score in assay [16] was 0.363 (inactive).

For the compound `CC(C)C(=C=CC[C@@H](O)c1ccc(CO)o1)CCO`, the z-score was 1.64 (inactive) in assay [1]; 1.49 in assay [2]; 2.76 in [3]; -0.266 in assay [4]; 0.719 in assay [5]; 0.288 in assay [6]. Besides, the z-score in assay [7] is 0.889; in [8], 0.919; in assay [9] it was 0.556 (inactive); in [10], 0.304; in assay [11], 0.501; in [12], 1.37 (inactive). The z-score was 1.32 in [13]; -1.13 (inactive) in assay [14]; 1.07 (inactive) in assay [15]; -0.332 (inactive) in [17]; 2.09 (inactive) in assay [18]; 1.39 (inactive) in [19]. This compound yielded a z-score in assay [20] of 1.18. Also, in assay [16], the composite z-score is -0.669 (inactive).

As to `CO[C@H]1O[C@H](CO)[C@@H](OC(=O)Nc2ccccc2)[C@H](OC(=O)Nc2ccc3c(c2)OCO3)[C@H]1OC(=O)Nc1ccc2c(c1)OCO2`, the z-score in [1] is -3.08 (inactive); in assay [2] it was -2.05; in [3], 0.275; in assay [4], 1.27; in [5] it was -1.27; in assay [6], -1.03. Further, the z-score is -1.98 in [7]; -0.136 in assay [8]; 3.03 (inactive) in assay [9]; -0.629 in [10]; 0.398 in assay [11]; -1.33 (inactive) in assay [12]. Moreover, the z-score is -0.697 in [13]; -0.613 (inactive) in assay [14]; -0.652 (inactive) in [15]; 1.69 (inactive) in assay [17]; 2.13 (inactive) in [18]; 0.828 (inactive) in [19]. Further, in assay [20], the z-score is -0.638. The composite z-score in assay [16] was -0.48 (inactive).

For `COc1ccc([Si](C)(C)[C@H]2[C@H](CC(=O)N(CCO)Cc3ccccc3)O[C@@]3(C(=O)N(Cc4ccc(N5CCOC5=O)cc4)c4ccccc43)[C@@H]2C)cc1`, the z-score in assay [1] was -0.23 (inactive); in assay [2] it was 1.34; in [3], -0.832; in assay [4] it was 1.17; in [5] it was -0.721; in assay [6] it was -0.931. Moreover, the z-score is 0.17 in assay [7]; 1.51 in assay [8]; 0.647 (inactive) in assay [9]; -1.19 in [10]; 0.188 in assay [11]; -1.36 (inactive) in assay [12]. Moreover, the z-score in assay [13] was -0.292; in [14], -0.693 (inactive); in assay [15] it was -1.98 (inactive); in [17], 2.73 (inactive); in [18], 1.42 (inactive); in assay [19], 1.29 (inactive). This compound also came in with a z-score in [20] of -2.8. The composite z-score in assay [16] was 0.374 (inactive).

Regarding `CCCCCN1CC=CC23O[C@@H]4/C=C\CCC(C)OC(=O)C4[C@H]2C(=O)N(CCO)[C@@H]3C1=O` (stereo not given in full), the z-score in [1] is -0.354 (inactive); in assay [2] it was 2.5; in [3], 0.414; in assay [4], 2.4; in assay [5], 0.277; in assay [6], 2.91. Besides, the z-score in [7] was -0.245; in assay [8], 0.419; in assay [9] it was 1.74 (inactive); in assay [10], 0.791; in [11], 1.17; in assay [12], 0.095 (inactive). Also, the z-score in assay [13] was 0.355; in assay [14] it was -0.734 (inactive); in assay [15], 1.32 (inactive); in assay [17], 0.121 (inactive); in [18], 1.34 (inactive); in [19], 1.11 (inactive). Further, in assay [20], the z-score was determined as 1.22. Also, the composite z-score in assay [16] is 0.0255 (inactive).

In the case of `C=C(CCCC)/C(=C/C[C@@H](OC(=O)c1ccncc1)c1ccc(OCCO)cc1)c1cnc2ccccc2c1`, the z-score was -1.43 (inactive) in assay [1]; -0.922 in [2]; 0.4 in assay [3]; 1.56 in [4]; -0.375 in assay [5]; -1.52 in assay [6]. For the same compound, the z-score in assay [7] is -0.393; in assay [8], 2.07; in assay [9], -0.0617 (inactive); in assay [10], -0.344; in [11], 0.279; in [12], 0.395 (inactive). For the same compound, the z-score was 0.0347 in assay [13]; -2.64 (inactive) in [14]; 0.803 (inactive) in [15]; 0.365 (inactive) in assay [17]; 1 (inactive) in [18]; 0.734 (inactive) in [19]. For the same compound, in [20], the z-score was 1.59. The composite z-score in assay [16] was -2.2 (inactive).

As to `Cc1ccc(N2C(=O)c3ccccc3[C@](C)(C(=O)NCC(F)(F)F)[C@@H]2c2ccc(CO)cc2)nc1`, the z-score is -1.56 (inactive) in [1]; 1.22 in assay [2]; 0.708 in assay [3]; 1.45 in [4]; 0.529 in assay [5]; -0.436 in assay [6]. Moreover, the z-score was -1.45 in assay [7]; -0.106 in assay [8]; -0.603 (inactive) in assay [9]; 0.54 in assay [10]; 1.04 in assay [11]; 0.451 (inactive) in [12]. Moreover, the z-score is 0.125 in assay [13]; -1.08 (inactive) in [14]; 1.57 (inactive) in assay [15]; 0.216 (inactive) in [17]; 0.24 (inactive) in [18]; 0.536 (inactive) in [19]. The same compound gave a z-score in assay [20] of 1.4. Also, in assay [16], the composite z-score is 0.534 (inactive).
